Screens from PubChem.
hcDAF12 agonist: activators of H. contortus DAF-12 nuclear receptor; HEK293 hcDAF-12 lit1-tk-luc reporter, luminescence; 0% DMSO, 100% Δ7-dafachronic acid; activation, % at 6.8 µM; actives 1.4% (n = 370,000); AID 652067;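 active = activation above the mean of all tested compounds plus 3 SD, cut at about 5.5% in these data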;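 note: 100% = response to 3 µM Δ7-dafachronic acid high control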
DAX1 inh-1: DAX1 (NR0B1) inhibition, primary screen. HEK293T StAR-luciferase reporter, SF-1/DAX-1 repression relief. inhibition, % at 6.8 µM. actives 1.1% (n = 370,000). AID 652010;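 active = inhibition above the mean over all tested compounds plus 3 SD, cut at about 3.6% in these data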;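 note: 0% = DAX-1 cells with DMSO and 100% = cells lacking DAX-1 with DMSO; higher inhibition means more luminescence from relief of DAX-1 repression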
DAX1 inh-2: NR0B1 (DAX1) inhibition | HEK293 Gal4-DAX1 luciferase reporter, luminescence | P51843 | inhibition, % at 6.75 µM | actives 0.99% (n = 340,000);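 active = inhibition above the mean over all tested compounds plus 3 SD, cut at about 4.2% in these data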;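 note: 0% = DAX1-transfected cells with DMSO and 100% = empty-vector control cells with DMSO; inhibition shows as a rise in luminescence from relieved DAX1 repression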
Target sequence (P51843 207-470 limits assumed): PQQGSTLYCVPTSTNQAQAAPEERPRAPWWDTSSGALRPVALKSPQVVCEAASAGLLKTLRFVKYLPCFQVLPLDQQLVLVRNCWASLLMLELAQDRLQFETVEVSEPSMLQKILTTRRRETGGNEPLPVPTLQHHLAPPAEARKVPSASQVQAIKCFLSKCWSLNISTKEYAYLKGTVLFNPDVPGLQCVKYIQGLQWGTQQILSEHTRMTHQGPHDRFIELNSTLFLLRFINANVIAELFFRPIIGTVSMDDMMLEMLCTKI
ssDAF-12 act: activates DAF-12 receptor from parasite S. stercoralis | actives 1% (n = 370,000) | activation, % at 6.8 µM | HEK293 ssDAF-12/GRIP1 lit1-tk-luc reporter, luminescence; % of 3 µM dafachronic acid response;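 active = activation above the mean over all tested compounds plus 3 SD, cut at about 0.9% in these data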;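 note: 0% = DMSO-only wells and 100% = 3 µM delta7-dafachronic acid wells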
SMARCA2 act: increases SMARCA2 function in MMTV reporter cells. MG213 cells, MMTV-luciferase reporter, dexamethasone, overnight. activation, % at 9.1 µM. actives 1% (n = 370,000). AID 652017; in the data active = activation above about 7.8%;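 note: 0% = vehicle wells and 100% = reference activator wells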
hgDAF12 agonist: activates the H. glycines DAF-12 receptor ligand-binding domain; HEK293 GAL4-hgDAF12 UAS-luciferase reporter, agonist luminescence; normalized to butyrate control; activation, % at 6.8 µM; actives 1.8% (n = 370,000);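 active = activation above a cutoff set at the mean of all screened compounds plus 3 SD, cut at about 10% in these data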;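 note: 0% = DMSO wells and 100% = sodium butyrate wells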
LXRb hcDAF ctr: activates human LXR-beta, counter-screen for hcDAF-12 agonists; shares compounds with hcDAF12 agonist; HEK293 Gal4-LXR tk-luc reporter, luminescence, 24 h; normalized: DMSO 0%, positive control 100%; activation, % at 6.8 µM; 3,400 tested, under 10 active; AID 743027;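 active = mean percent activation of the reporter above a cutoff set as the average over tested compounds plus their standard deviation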
hcDAF12 ag: hcDAF-12 agonism, confirmation assay. HEK293 hcDAF-12 lit1-tk-luc reporter, luminescence; % of Δ7-dafachronic acid response. shares compounds with hcDAF12 agonist. actives 61% (n = 3,400). activation, % at 6.8 µM;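 active = mean activation across triplicate tests above the threshold derived from the earlier primary screen, cut at about 5.5% in these data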;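 note: 0% = DMSO only wells and 100% = 3 µM Δ7-dafachronic acid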
* hit, by the source's call; nt = not tested or not shown. This is a sample that favours compounds with a hit; in the whole collection about 4.8% have one here.

SMILES	hcDAF12 agonist	DAX1 inh-1	DAX1 inh-2	ssDAF-12 act	SMARCA2 act	hgDAF12 agonist	LXRb hcDAF ctr	hcDAF12 ag
COc1ccccc1C(=O)N/N=C(\C)CC(=O)Nc1ccccn1	7.3*	0.3	-0.8	0.4	-0.4	3.2	-0.1	6.0*
CC1CCCC(NC(=O)COC(=O)COc2cccc(F)c2)C1C (stereo not given)	-0.2	0.5	0.2	-1.5	1.8	-0.2	nt	nt
C/C(CC(=O)Nc1ccc(Cl)c(C(F)(F)F)c1)=N\NC(=O)c1cnccn1	-0.4	-0.1	0.0	-0.8	1.6	4.3	nt	nt
Cc1ccc(C(=O)C[n+]2ccc3ccccc3c2)cc1	6.7*	1.0	1.8	1.3*	1.1	6.7	0.1	4.7
O=C(O)[C@@H]1CCCN1C(=O)c1ccccc1N1C(=O)[C@@H]2Cc3c([nH]c4ccccc34)C(c3cccc(Cl)c3)N2C1=O (stereo not given in full)	8.8*	1.1	-1.1	-0.3	2.1	2.3	-0.3	3.6
c1ccc2[nH]c(-c3cnco3)cc2c1	6.7*	-0.5	0.7	0.8	0.4	0.8	0.0	7.3*
C=CCOn1c(=O)c(-c2cc3ccccc3o2)[n+]([O-])c2ccccc21	11.1*	2.4	1.6	1.8*	7.9*	12.0*	0.4	5.5
COC(=O)c1ccc2nc(-c3ccccc3)c(Cc3ccccc3C(F)(F)F)n2c1	2.7	2.5	nt	-0.2	1.1	6.8	nt	nt
O=C(COc1ccc(-c2nnco2)cc1)N1CCOCC1	-0.1	-0.8	-0.3	-0.4	5.9	-4.3	nt	nt
O=Nc1c(O)[nH]c2ccc(Cl)c(Cl)c12	-1.4	-0.7	-0.9	-1.1	1.8	-0.1	nt	nt
c1ccc(-c2cc3cc4c(cc3cn2)OCO4)cc1	8.1*	1.6	2.9	1.4*	5.3	12.8*	1.6	8.5*
Cc1cnn(-c2ccccc2)c1NC(=O)COCc1ccccc1	-3.8	-0.5	nt	-1.5	-0.9	-2.5	nt	nt
c1ccc(SCc2nc(-c3cccnc3)no2)cc1	7.3*	0.3	2.4	0.5	0.3	8.4	1.6	5.8*
CN(C)c1ccc(C(=O)OCC(=O)c2cccs2)cc1	8.4*	4.2*	0.9	1.1*	4.6	20.2*	1.0	3.8
CN(C)c1ccc(/C=N/Nc2nc3ccccc3o2)cc1	7.7*	1.8	-1.1	0.9	2.2	10.3	1.1	5.4
Cc1nn(-c2ccccc2)c2c1C1(C(=O)N(C)c3ccccc31)N(c1ccccc1)C(=O)N2 (stereo not given)	6.6*	2.0	-1.6	0.1	-1.8	2.5	-0.2	3.6
Cc1nnc(SCc2nc3ccccc3s2)n1-c1ccccc1	7.6*	2.5	2.5	1.2*	7.2	7.5	0.8	9.5*
Fc1ccc(-c2nc3c(Cl)cc(C(F)(F)F)cn3c2Cl)cc1	9.6*	0.7	7.9*	0.5	4.0	5.8	0.7	8.7*
COc1ccccc1NC(=O)c1oc2ccccc2c1C	7.0*	-0.7	3.0	2.2*	3.5	8.9	0.1	6.7*
CS(=O)(=O)N1CCC(C(=O)NNC(=O)Nc2ccc(F)c(Cl)c2)CC1	0.1	1.1	1.3	-1.1	1.9	-1.6	nt	nt
O=C(CSc1ccccc1F)NCC(c1ccco1)N1CCCCC1 (stereo not given)	0.1	-0.7	1.0	-0.8	-0.8	0.4	nt	nt
COc1ccc(/C=C/C(=O)Nc2cc(C)nn2-c2nc3ccccc3[nH]2)cc1	-2.9	-0.2	-0.4	-1.2	-2.9	0.8	nt	nt
O=S(=O)(CCNCc1cccs1)c1ccc(Cl)cc1	-2.7	0.1	0.7	-1.7	2.7	-2.0	nt	nt
CC(=O)c1cccc(NC(=O)Nc2ccccc2)c1	-0.6	-0.1	-0.7	-1.3	0.9	8.1	nt	nt
N#C/C(=C\c1cccs1)c1nc2ccccc2[nH]1	1.8	0.1	0.8	0.5	1.2	4.0	nt	nt
SMILES	hcDAF12 agonist	DAX1 inh-1	DAX1 inh-2	ssDAF-12 act	SMARCA2 act	hgDAF12 agonist	LXRb hcDAF ctr	hcDAF12 ag
O=C(Oc1ccccc1/C=C\C(=O)c1cc2ccccc2o1)c1cccc(F)c1	11.0*	0.3	2.5	0.1	2.9	9.9	0.6	7.2*
Cc1ccc(NC(=S)Nc2ccccn2)c(C)c1	7.2*	1.4	1.1	0.8	4.0	6.8	0.9	8.7*
O=C(Cn1cnc2ccc(Cl)cc2c1=O)NC1CCS(=O)(=O)C1 (stereo not given)	1.9	1.8	-0.5	-0.2	-1.3	0.7	nt	nt
O=C(NNS(=O)(=O)c1ccc(F)cc1)c1cc2ccccc2cc1O	-1.4	-0.2	-0.5	-1.5	-0.7	1.8	nt	nt
CSc1ccccc1NC(=O)c1cc(CC(C)C)on1	7.5*	2.0	0.5	0.2	1.8	10.6*	0.5	3.8
CC(NC(=O)C1CCCN(S(=O)(=O)N2CCOCC2)C1)c1ccccc1 (stereo not given)	-3.0	0.0	-0.9	-1.0	-1.1	-0.7	nt	nt
Cc1ccc(C2=Nc3ccccc3NC(C)(c3ccc(C)o3)C2)o1 (stereo not given)	15.4*	1.2	1.4	1.4*	4.6	11.9*	0.1	5.7*
CCN(C(=O)CSc1nnc(C)n1-c1ccc(C)cc1)c1c(N)n(Cc2ccccc2)c(=O)[nH]c1=O	-1.6	-1.2	0.9	-1.0	-2.2	-1.0	nt	nt
O=C(CSc1nnc(-c2cccnc2)n1Cc1ccco1)c1ccccc1	6.6*	1.1	1.0	-0.7	-2.3	-1.6	0.0	2.2
COc1ccc(S(=O)(=O)n2nc(OC(=O)c3cccs3)cc2NC(=O)c2cccs2)cc1	-0.9	-0.4	0.0	-1.1	0.3	-1.4	nt	nt
Cc1ccc(N/N=C(\C#N)C(=N)N2CCCCC2)cc1	6.9*	2.8	7.4*	1.2*	3.7	18.9*	1.6	10.8*
NC(=S)N=Nc1c(O)[nH]c2c(Br)cc(Br)cc12	-1.2	-0.5	nt	-0.9	-0.2	0.2	nt	nt
O=C(NCc1ccc(Cl)cc1)C(=O)c1cn(CC(=O)N2CCOCC2)c2ccccc12	-3.3	0.0	0.4	-1.1	0.1	2.4	nt	nt
O=C1CCC[C@H]2C[C@H](NCc3cccc(I)c3)CC[C@]23CCCN13	-1.6	nt	nt	-0.3	nt	-3.0	nt	nt
O=C(Cc1ccccc1[N+](=O)[O-])NCc1ccc2c(c1)OCO2	8.8*	1.9	1.3	2.2*	1.1	12.0*	0.6	8.6*
C/C(CC(=O)Nc1ccc(Cl)c(C(F)(F)F)c1)=N\NC(=O)c1ccccc1O	10.4*	0.0	-1.6	1.4*	-1.1	10.1	-0.2	0.5
O=C(Nc1ccc2ccccc2c1)NC1CCCCN(Cc2ccc(Cl)cc2)C1=O (stereo not given)	9.2*	-1.0	nt	2.9*	-4.9	6.1	-0.2	0.0
COc1ccc(S(=O)(=O)N2CCCCC2c2cc(C(=O)Nc3ccccc3)no2)cc1 (stereo not given)	1.0	1.0	nt	-1.7	-2.1	-0.5	nt	nt
